MEKK2wt PB1 HTS: raises or lowers MEK5 binding to wildtype human MEKK2 PB1 domain; Q9Y2U5; bead flow cytometry, Alexa488-MEK5 binding to MEKK2 WT; actives lie on both sides; binding response (% of control), % at 10 µM; 1.1% of 290,000 active; in the data active = binding response below about 67% or above about 130%
NTR1 ag: agonists of human neurotensin receptor NTR1; activation, % at 20 µM; P30989; 0.17% of 330,000 active; NTR1-U2OS beta-arrestin-GFP spot imaging, agonist mode; AID 493036;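 active = activation at or above 40% of the spot to cytoplasm intensity ratio, with at least 20 cells analyzed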;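 also: 0% = DMSO without peptide and 100% = 100 nM NTR1 peptide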
Target sequence (P30989 whole entry, looked up): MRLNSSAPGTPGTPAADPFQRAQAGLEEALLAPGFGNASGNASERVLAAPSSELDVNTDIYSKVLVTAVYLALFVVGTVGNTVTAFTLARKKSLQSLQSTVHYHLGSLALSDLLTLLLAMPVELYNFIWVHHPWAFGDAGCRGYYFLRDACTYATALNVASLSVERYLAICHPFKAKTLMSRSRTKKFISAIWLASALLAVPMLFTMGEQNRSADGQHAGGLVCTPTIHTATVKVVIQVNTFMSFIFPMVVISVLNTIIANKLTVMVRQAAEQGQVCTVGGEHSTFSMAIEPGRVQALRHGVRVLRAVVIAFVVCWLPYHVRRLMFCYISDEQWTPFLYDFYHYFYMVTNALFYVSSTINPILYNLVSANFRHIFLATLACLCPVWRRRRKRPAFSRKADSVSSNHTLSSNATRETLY
ANO1 block: mouse TMEM16A channel inhibition, primary screen; Q8BHY3; HEK293 TMEM16A/YFP iodide influx fluorescence, ionomycin; normalized B-score (activity score, 25-100; higher = stronger inhibition) at 10 µM; 1.2% of 310,000 active;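 active = ratio plate-corrected score three or more library SD toward inhibition, starting fluorescence score within five deviations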;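 also: score derived from kinetic fluorescence span divided by baseline fluorescence per well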
MEKK3 PB1 HTS: modulators (inhibitors or enhancers) of MEK5 binding to human MEKK3 PB1 domain. bead-based flow cytometry, Alexa488-MEK5 binding to MEKK3; actives lie on both sides; 0 = blocked by unlabeled MEK5, 100 = vehicle. binding response (% of control), % at 10 µM. AID 1529. 1.4% of 290,000 active. Q99759;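 active = binding response more than 3 SD above or below the average of its plate-row segment, actives on both sides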;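 also: Alexa488 bead fluorescence after subtracting the streptavidin-only scavenger bead signal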
TMEM16A act: activates or potentiates the mouse TMEM16A chloride channel | Q8BHY3 | HEK293 TMEM16A/YFP-H148Q/I152L, iodide quench fluorescence; hits give low values | B-score at 10 µM | 0.3% of 340,000 active;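 active = fluorescence-ratio B-score plate-corrected deviation score at least 3 library SD below zero, with starting fluorescence score within 5 deviations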;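 also: channel opened by trigger with iodide after compound preincubation; score built on the fluorescence ratio of max minus min over baseline; more negative score means more quench and so TMEM16A activation or potentiation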
MEKK2 mut-MEK5: signal of MEK5 binding to mutant human MEKK2 PB1 domain | AID 1530 | percent response, % at 10 µM | 0.35% of 290,000 active | bead flow cytometry, Alexa488-MEK5 binding to MEKK2 mutant; in the data active = percent response above about 24%, passing the limit was not always enough
MEKK2wt confirm: raises or lowers MEK5 binding to wildtype human MEKK2, retest; 2.4% of 5,900 active; AID 1892; binding response (% of control), % at 10 µM; shares compounds with MEKK3 PB1 HTS; bead flow cytometry, Alexa488-MEK5 binding to MEKK2 WT; actives lie on both sides; in the data active = binding response below about 16% or above about 210%; inactive = in between
MEKK2mut confirm: signal of MEK5 binding to mutant human MEKK2, retest | shares compounds with MEKK3 PB1 HTS | bead flow cytometry, Alexa488-MEK5 binding to MEKK2 mutant | percent response, % at 10 µM | AID 1893 | 2% of 5,900 active; in the data active = percent response mostly above about 71%, no sharp cut-off; inactive = mostly below about 38%;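 also: higher means compound restores mutant binding toward wildtype level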
MEKK3-MEK5 inh: confirmation of inhibitors of MEK5 binding to human MEKK3 | shares compounds with MEKK3 PB1 HTS | bead flow cytometry, Alexa488-MEK5 binding to MEKK3; hits give low values | binding response (% of control), % at 10 µM | 1.8% of 5,900 active;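 active = binding response below 72% of control, or above a set upper limit, though filed actives all read lower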;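 also: 100% = DMSO only wells and 0% = binding blocked by excess unlabeled MEK5; lower values mean stronger disruption of MEK5 binding to MEKK3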
Active calls of the source: *; i = inactive; / = no result given; ! = a repeat was not active; [ ] = remark or other dose. Most compounds without a hit are left out; they make up all but 3.4% or so of the library.

SMILES	MEKK2wt PB1 HTS	NTR1 ag	ANO1 block	MEKK3 PB1 HTS	TMEM16A act	MEKK2 mut-MEK5	MEKK2wt confirm	MEKK2mut confirm	MEKK3-MEK5 inh
COc1cc(C(=S)N2CCCC2)ccc1OCC(N)=O	100.0	0.9	i	95.0	i	3.0	/	/	/
Cc1cccc(OCc2n[nH]c(=S)n2Cc2ccccc2)c1	72.0	-0.1	i	96.0	i	-57.0	/	/	/
Cc1nc2cc(CC(=O)O)ccc2o1	99.0	-2.9	i	101.0	i	2.0	/	/	/
Cc1ccc2c(c1)[nH]c1c(=O)n(CCC3=CCCCC3)cnc12	101.0	/	/	102.0	/	2.0	/	/	/
COc1cc(C(C)=O)ccc1COc1ccc(C(=O)O)cc1OC	103.0	-1.5	i	99.0	i	5.0	/	/	/
COc1ccccc1C(=O)NCCNC(=O)c1ccc(C)nc1	97.0	0.0	i	103.0	i	5.0	/	/	/
COc1ccc(NC(=O)Nc2cccc3c2O[C@H](CN(C)S(=O)(=O)c2cn(C)cn2)[C@@H](C)CN([C@H](C)CO)C3=O)cc1	/	-0.7	/	/	i	/	/	/	/
O=C(CSCc1ccc(Cl)c(Cl)c1)Nc1c[nH]c(=O)[nH]c1=O	104.0	2.8	i	71.0*[inhibitor]	i	0.0	105.0	-2.0	103.0
CC1CCC(NC(=O)c2ccc(/C=C3\Oc4ccccc4N(C)C3=O)cc2)CC1 (stereo unspecified)	111.0	/	/	139.0*	/	2.0	99.0	2.0	102.0
Cc1ccc(SC[C@H](Cc2ccccc2)N2CCN(CCc3ccccc3)CCC2=O)cc1	142.0*	3.7	i	86.0	i	8.0	124.0	37.0	105.0
CCOc1ccc2ncc(S(=O)(=O)c3ccc(C)cc3)c(N3CCC4(CC3)OCCO4)c2c1	126.0	7.6	i	99.0	i	14.0	/	/	/
CN(C)CCCN(C(=O)c1ccc(S(=O)(=O)N(C)C2CCCCC2)cc1)c1nc2ccc(Br)cc2s1	195.0*	14.9	i	103.0	i	32.0*	174.0	29.0	74.0
COc1ccc2c(/C=C/c3cc[n+](C)cc3)c[nH]c2c1	168.0*	-1.9	i	104.0	i	48.0*	101.0	-1.0	93.0
COc1ccc(C(C(=O)NC2CCCCC2)N(C(=O)c2ccco2)c2ccccc2C(C)=O)cc1OC (stereo unspecified)	97.0	1.0	i	100.0	i	-6.0	/	/	/
COCCN=c1scc(-c2cc(OC)c(OC)c(OC)c2)n1/N=C/c1c(C)[nH]c2ccccc12	/	3.5	i	84.0	i	77.0*	94.0	-6.0	88.0
CCCCN(C)C(=O)Cn1c(=O)oc2cc(S(=O)(=O)N3CC(C)CC(C)C3)ccc21 (stereo unspecified)	117.0	1.0	i	132.0*	i	29.0	111.0	9.0	102.0
CC(C)(C)OC(=O)NCc1ccc(CNC(=O)c2nc[nH]c2C(=O)NCc2ccccc2)cc1	/	9.1	/	/	i	/	/	/	/
COc1ccccc1CCNC(=O)CC1C(=O)NCCN1CCCc1ccccc1 (stereo unspecified)	138.0*	0.0	i	109.0	i	26.0*	113.0	6.0	101.0
CC(C)(C)Cc1nnc(NC(=O)Cc2ccc([N+](=O)[O-])cc2)s1	93.0	-1.7	i	94.0	i	-4.0	/	/	/
C=COCCn1c(-c2nonc2N)nc2ccccc21	119.0	3.1	i	122.0*	i	9.0	98.0	7.0	102.0
CC1CCCN(C(=O)CN(C)S(=O)(=O)c2ccc3c(c2)c(=O)n(C)c(=O)n3C)C1 (stereo unspecified)	99.0	1.5	i	101.0	i	-1.0	/	/	/
COc1ccc(C(CNC(=O)Cc2ccccc2F)N2CCCCC2)cc1 (stereo unspecified)	113.0	0.3	i	131.0*	i	-1.0	108.0	-1.0	103.0
CCCCCCCCCn1ccc(=N)cc1	140.0*	6.2	i	131.0*	i	31.0	112.0	6.0	104.0
N#C/C(=C\c1cn(Cc2ccc(F)cc2)c2ccccc12)C(=O)NCc1ccco1	103.0	17.9	i	129.0*	i	0.0	97.0	-3.0	100.0
CSCCCNC(=S)N1CCN(c2ccc(C(C)=O)cc2)CC1	6.0*[inhibitor]	0.7	i	5.0*[inhibitor]	i	-45.0	100.0	-5.0	99.0
SMILES	MEKK2wt PB1 HTS	NTR1 ag	ANO1 block	MEKK3 PB1 HTS	TMEM16A act	MEKK2 mut-MEK5	MEKK2wt confirm	MEKK2mut confirm	MEKK3-MEK5 inh
CN1CCC(NCCC(c2ccc(F)cc2)c2ccc(Cl)cc2)CC1 (stereo unspecified)	10.0*[inhibitor]	12.9	i	4.0*[inhibitor]	i	-49.0	150.0	37.0	106.0
CC(=O)c1ccc(NC(=O)c2ccc(C)c(S(=O)(=O)N3CCOCC3)c2)cc1	101.0	1.7	i	100.0	i	1.0	/	/	/
CC(=O)N1CCN(c2ccc(NC(=O)c3ccc(OCc4ccccc4)cc3)cc2)CC1	75.0	-0.4	i	62.0*[inhibitor]	i	-7.0	101.0	-3.0	98.0
COc1ccc2nc(C)cc(N/N=C/c3ccc(F)cc3)c2c1	160.0*	17.8	i	69.0*[inhibitor]	i	59.0*	211.0*	61.0	89.0
COc1cccc2c1Oc1ncccc1N(C(=O)CCC(=O)NCc1cccc(C)c1)C2	103.0	-0.5	i	99.0	i	3.0	/	/	/
Cc1nnc(NC(=O)CSc2nnc(CNC(=O)c3ccccc3)o2)s1	101.0	0.6	i	105.0	i	0.0	/	/	/
Cc1ccc(CNC(=O)CN2C(C)CCCC2C)cc1 (stereo unspecified)	62.0*[inhibitor]	0.6	i	56.0*[inhibitor]	i	-15.0	104.0	4.0	102.0
Cc1c(Cl)cccc1NC(=O)c1ccc(-n2ccnc2)nc1	50.0*[inhibitor]	-0.4	i	49.0*[inhibitor]	i	-14.0	103.0	3.0	100.0
O=c1c(Cl)nc2cc(Cl)ccc2n1CCNc1ncc(C(F)(F)F)cc1Cl	95.0	13.5	i	100.0	i	4.0	/	/	/
CSc1cccc(NC(=S)N2CCC(N(C)C(C)C)CC2)c1	63.0	-0.4	i	50.0*[inhibitor]	i	-12.0	102.0	-4.0	101.0
COc1ccc(C2CC(c3cccs3)=NN2S(C)(=O)=O)cc1OC (stereo unspecified)	/	-0.1	i	80.0	i	70.0*	100.0	5.0	99.0
